Results as given in PubChem BioAssay AID1220 (Sanford-Burnham Center for Chemical Genomics, 2008).
Out of some 190,000 compounds screened, about 1,300 (0.68%) were called active. No stated cut-off is given here; in the data, active means inhibition above about 50%; inactive means the rest. For the sample, actives were picked, then their nearest neighbours and some compounds at random.

Each compound was assayed against Mannose-6-phosphate isomerase (Homo sapiens) (UniProt P34949) (assay: human PMI inhibitors, high substrate, primary screen, biochemical, fluorescence intensity, high mannose 6-phosphate (AID 1220)). Conditions: recombinant PMI enzyme, coupled fluorescence intensity; at 20 µM; hits give high values.
Chain of Mannose-6-phosphate isomerase (Homo sapiens) (P34949 whole entry, looked up): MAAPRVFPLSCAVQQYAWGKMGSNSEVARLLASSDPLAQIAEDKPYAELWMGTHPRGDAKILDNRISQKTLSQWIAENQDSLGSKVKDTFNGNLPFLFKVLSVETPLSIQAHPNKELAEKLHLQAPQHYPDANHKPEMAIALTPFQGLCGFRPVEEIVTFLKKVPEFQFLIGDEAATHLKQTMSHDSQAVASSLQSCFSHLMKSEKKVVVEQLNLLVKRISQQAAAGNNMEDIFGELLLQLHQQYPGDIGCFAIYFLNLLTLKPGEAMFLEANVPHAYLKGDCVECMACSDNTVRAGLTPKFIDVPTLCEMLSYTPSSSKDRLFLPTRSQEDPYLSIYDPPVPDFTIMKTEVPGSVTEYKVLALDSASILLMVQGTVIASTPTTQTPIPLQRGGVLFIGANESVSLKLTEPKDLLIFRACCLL

inhibition, inactive:
COc1ccc(C(=O)N(CN2CCCC2=O)c2ccccc2OC)cc1OC 18.2%
O=[N+]([O-])c1cccnc1N1CCOCC1 7.1%
CCOC(=O)/C(C#N)=C/c1cc2ccccc2nc1Cl 21.1%
CCn1nnnc1-c1ccc(OC)c(S(=O)(=O)Nc2ccc(C)c(C)c2)c1 -3.8%
CN1C(=O)c2cccc3c(S(=O)(=O)NCc4ccco4)ccc1c23 1.8%
COc1ccc2c(c1)CC/C(=C/c1ccncc1)C2=O 11.5%
CC(C)N1CCN(Cc2ccoc2)CC1CCO (centres undefined) -6.7%
COc1cc(CNCCCCO)ccc1OCc1ccccc1F 2.9%
CCC(C)NC(=O)C1CCCCN1S(=O)(=O)c1ccc(F)cc1 (centres undefined) -2.3%
CSc1ccccc1NC(=O)CCn1c(=O)sc2ccccc21 -0.9%
Cc1ccc(NCCC(=O)c2cccc([N+](=O)[O-])c2)cc1 39.2%
Cc1cc(=O)[nH]c2c(N=Nc3ccc(O)cc3)c(N)nn12 45.7%
O=C(CCNc1cccc(F)c1)c1cccc([N+](=O)[O-])c1 40.6%
Cc1ccc(-n2c(-c3ccncc3)n[nH]c2=S)c(C)c1 3.7%
COc1ccc(CCN2C(=O)C3C4C=CC(C4)C3C2=O)cc1OC (centres undefined) 14%
O=C(COC(=O)c1ccc2c(=O)n3c(nc2c1)CCC3)NC1CCS(=O)(=O)C1 (centres undefined) -5.4%
CCC(C)C(=O)Nc1ncc2c(n1)CC(c1cccs1)CC2=O (centres undefined) -1.8%
CCN1C(=O)C(C)S/C1=N\S(=O)(=O)c1ccc(Cl)s1 (centres undefined) -0.5%
COCCCNC(=O)CCCCCNS(=O)(=O)c1ccc(Br)cc1 -6.2%
O=C(O)c1cc(NCc2c(F)cccc2Cl)ccc1N1CCOCC1 2.7%
C/C(=N\NC(=O)Cn1c(-c2ccccn2)nc2ccccc21)c1cccc(O)c1 -16.2%
O=C(NCc1ccco1)C(C(=O)c1ccccc1)n1ccccc1=O (centres undefined) 1%
O=C(Cc1csc(N2CCOCC2)n1)N/N=C/c1ccc(Cl)cc1Cl 4.5%
Cc1csc(=Nc2cccnc2)n1Cc1ccco1 2.8%
Cc1ccc(N2CSC3=C(C#N)C(c4cccs4)CC(=O)N3C2)cc1 (centres undefined) -74.9%
CCOc1cc(NC(=S)Nc2cccc(C)c2)c(OCC)cc1NC(=O)CC(C)C 17.5%
Cn1cnc2cc(NC(=O)c3ccc(Cl)cc3)ccc21 -16.1%
COc1ccc(CC(=O)Nc2ccc(-c3cn4ccc(C)cc4n3)cc2)cc1 -1.3%
CCn1c(SCC(=O)N/N=C/c2cc(OC)c(O)c(OC)c2)nc2ccccc21 -11%
COc1ccc(/C=N\NC(=O)C2C(=O)NCC2c2ccccc2)cc1O (centres undefined) 8.9%
CCOC(=O)C1=C(C)NC(=O)NC1c1ccc(N(CC)CC)cc1 (centres undefined) 25.8%
Cc1cc(N)c2ccccc2n1 5.5%
CC(=O)c1cccc(N(C(=O)CNC(=O)c2ccco2)C(C(=O)NCc2ccco2)c2ccccc2)c1 (centres undefined) -1.4%
CN1CCN(C(=O)C2=C[C@@H](c3ccc(C(F)(F)F)cc3)C[C@@H](OCCCCO)O2)CC1 1.4%
Cc1ccccc1NC(=S)NC12CN3CN(CN(C3)C1)C2 1.3%
CC(C)C(=O)NC(=S)Nc1ccc(S(=O)(=O)NC(C)(C)C)cc1 -1.7%
O=C(Nc1cc(N2CCOCC2)ncn1)NC1(C(F)(F)F)Oc2ccccc2O1 7.9%
N#Cc1cc([N+](=O)[O-])ccc1N1CCN(c2ccccc2O)CC1 10.8%
CC1(C)C(=O)NCCN1C(=O)CCCC(=O)O 2.6%
CCc1ccc(C(=O)CN2C(=O)C(C)N(c3ccc(C)cc3)C2=O)cc1 (centres undefined) 4.9%
COc1cc2c(C#N)c(N3CCOCC3)nc(N)c2c(N)n1 22%

inhibition, active:
CCOC(=O)c1cnc(SC2CCc3ccccc3C2=O)nc1N (centres undefined) 53%
O=C1S/C(=C\c2ccc(N3CCOCC3)o2)C(=O)N1Cc1ccc(F)cc1 57.3%
COc1cc(NC(C)CCCN)c2ncccc2c1Oc1ccccc1 (centres undefined) 56.6%
CC1(C)CC(=O)C(C=Nc2cccnc2/N=C/C2=C(O)CC(C)(C)CC2=O)=C(O)C1 58.8%
COc1ccc(N2CSC3=C(C#N)C(c4cc(OC)ccc4OC)CC(=O)N3C2)c(OC)c1 (centres undefined) 55.5%
CN(C)c1ccc(C=Nc2ccc(N(C)C)cc2)cc1 59.2%
O=C1C=CC2C(c3ccc4c(c3)OCO4)CC1N2Cc1ccccc1 (centres undefined) 63.6%
Nc1cnccc1C(=O)O 63.7%
